Measurements as given in PubChem BioAssay AID1159580 (chemical genetic matrix, 2015).
Hit rate of the full screen: of about 5,500 compounds, about 2,000 (36%) were called active. Roughly 18% stayed inconclusive and do not appear here. Rule as the data show it: active = normalized growth mostly below about 0.91 (no sharp cut-off); inconclusive = no clear call, values can overlap the other calls; inactive = mostly above about 0.92. The list shows a part of the results.

Test: chemical genetic growth profiling, strain panel (AID 1159580);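 also: tested at 20 µM; growth read once vehicle control cultures reached saturation at 30 °C; 1 = growth at the plate median or of vehicle wells; lower values mean less growth of the strain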
Conditions: growth OD

Measured: normalized growth

CC(=O)[C@@]1(O)CCC2C3CCC4=CC(=O)CC[C@]4(C)C3CC[C@@]21C (stereo partly drawn)
inactive: S. cerevisiae deletion strains, locus YJR066W, strain TOR1, active compounds read low 0.93 | S. cerevisiae deletion strains, locus YKL009W, strain mrt4, active compounds read low 0.995 | S. cerevisiae deletion strains, locus YKL068W, active compounds read low 1.01 | S. cerevisiae deletion strains, locus YKL085W, strain MDH1 (second series), active compounds read low 1.02 | S. cerevisiae deletion strains, locus YKL085W, strain MDH1, active compounds read low 1.02 | S. cerevisiae deletion strains, locus YKL160W, strain elf1, active compounds read low 0.997 | S. cerevisiae deletion strains, locus YKL190W, strain CNB1, active compounds read low 0.998 | S. cerevisiae deletion strains, locus YKR001C, strain vps1, active compounds read low 1.06 | S. cerevisiae deletion strains, locus YKR026C, strain gcn3, active compounds read low 0.966 | S. cerevisiae deletion strains, locus YKR091W, strain srl3, active compounds read low 0.991 | S. cerevisiae deletion strains, locus YLL001W, strain dnm1, active compounds read low 0.98 | S. cerevisiae deletion strains, locus YLL026W, active compounds read low 0.994 | S. cerevisiae deletion strains, locus YLL041C, strain sdh2, active compounds read low 0.99 | S. cerevisiae deletion strains, locus YLR027C, strain aat2, active compounds read low 1 | S. cerevisiae deletion strains, locus YLR039C, strain RIC1, active compounds read low 0.841 | S. cerevisiae deletion strains, locus YLR058C, strain SHM2, active compounds read low 0.987 | S. cerevisiae deletion strains, locus YLR102C, strain apc9, active compounds read low 1.01 | S. cerevisiae deletion strains, locus YLR113W, strain HOG1, active compounds read low 0.97 | S. cerevisiae deletion strains, locus YLR221C, strain rsa3, active compounds read low 1 | S. cerevisiae deletion strains, locus YLR258W, strain gsy2, active compounds read low 0.993 | S. cerevisiae deletion strains, locus YLR262C, strain YPT6, active compounds read low 0.805 | S. cerevisiae deletion strains, locus YLR268W, strain sec22, active compounds read low 1.01 | S. cerevisiae deletion strains, locus YLR320W, strain mms22, active compounds read low 0.939 | S. cerevisiae deletion strains, locus YLR330W, strain CHS5, active compounds read low 1 | S. cerevisiae deletion strains, locus YLR342W, strain FKS1 (second series), active compounds read low 0.987 | S. cerevisiae deletion strains, locus YLR342W, strain FKS1, active compounds read low 0.989 | S. cerevisiae deletion strains, locus YLR357W, strain rsc2, active compounds read low 1.01 | S. cerevisiae deletion strains, locus YLR370C, strain arc18, active compounds read low 0.984 | S. cerevisiae deletion strains, locus YLR371W, strain rom2, active compounds read low 1.01 | S. cerevisiae deletion strains, locus YLR384C, strain iki3, active compounds read low 1.01 | S. cerevisiae deletion strains, locus YLR418C, strain cdc73, active compounds read low 1.01 | S. cerevisiae deletion strains, locus YML016C, strain PPZ1, active compounds read low 0.986 | S. cerevisiae deletion strains, locus YML032C, strain rad52, active compounds read low 0.981 | S. cerevisiae deletion strains, locus YML120C, strain ndi1, active compounds read low 1.01 | S. cerevisiae deletion strains, locus YML124C, strain tub3, active compounds read low 1 | S. cerevisiae deletion strains, locus YMR058W, strain fet3, active compounds read low 0.996 | S. cerevisiae deletion strains, locus YMR078C, strain ctf18, active compounds read low 0.992 | S. cerevisiae deletion strains, locus YMR125W, strain sto1, active compounds read low 0.984 | S. cerevisiae deletion strains, locus YMR129W, active compounds read low 0.982 | S. cerevisiae deletion strains, locus YMR205C, strain PFK2, active compounds read low 0.957 | S. cerevisiae deletion strains, locus YMR223W, strain ubp8, active compounds read low 0.995 | S. cerevisiae deletion strains, locus YMR231W, strain pep5, active compounds read low 0.996 | S. cerevisiae deletion strains, locus YMR307W, strain GAS1, active compounds read low 0.97 | S. cerevisiae deletion strains, locus YNL067W, strain RPL9B, active compounds read low 0.999 | S. cerevisiae deletion strains, locus YNL071W, strain lat1, active compounds read low 1 | S. cerevisiae deletion strains, locus YNL183C, strain NPR1, active compounds read low 0.907 | S. cerevisiae deletion strains, locus YNL209W, strain ssb2, active compounds read low 0.995 | S. cerevisiae deletion strains, locus YNL233W, strain BNI4, active compounds read low 1 | S. cerevisiae deletion strains, locus YNL248C, strain rpa49, active compounds read low 0.999 | S. cerevisiae deletion strains, locus YNL250W, strain rad50, active compounds read low 1.01 | S. cerevisiae deletion strains, locus YNL271C, strain bni1, active compounds read low 1 | S. cerevisiae deletion strains, locus YNL298W, strain CLA4, active compounds read low 1.01 | S. cerevisiae deletion strains, locus YNL307C, strain MCK1, active compounds read low 1.01 | S. cerevisiae deletion strains, locus YNL322C, strain KRE1 (second series), active compounds read low 0.996 | S. cerevisiae deletion strains, locus YNL322C, strain KRE1, active compounds read low 0.994 | S. cerevisiae deletion strains, locus YNR049C, strain mso1, active compounds read low 0.988 | S. cerevisiae deletion strains, locus YNR052C, strain pop2, active compounds read low 1 | S. cerevisiae deletion strains, locus YOL012C, strain htz1 0.769 | S. cerevisiae deletion strains, locus YOL147C, strain pex11, active compounds read low 1.01 | S. cerevisiae deletion strains, locus YOR001W, strain rrp6, active compounds read low 1 | S. cerevisiae deletion strains, locus YOR061W, strain CKA2, active compounds read low 0.993 | S. cerevisiae deletion strains, locus YOR069W, strain VPS5, active compounds read low 0.996 | S. cerevisiae deletion strains, locus YOR070C, strain gyp1, active compounds read low 0.994 | S. cerevisiae deletion strains, locus YOR080W, strain dia2, active compounds read low 0.991 | S. cerevisiae deletion strains, locus YOR083W, strain WHI5, active compounds read low 1 | S. cerevisiae deletion strains, locus YOR106W, strain vam3, active compounds read low 1.02 | S. cerevisiae deletion strains, locus YOR136W, strain idh2, active compounds read low 1.01 | S. cerevisiae deletion strains, locus YOR144C, strain elg1, active compounds read low 1 | S. cerevisiae deletion strains, locus YOR184W, strain ser1, active compounds read low 0.943 | S. cerevisiae deletion strains, locus YOR231W, strain MKK1, active compounds read low 0.965 | S. cerevisiae deletion strains, locus YOR265W, strain rbl2, active compounds read low 1 | S. cerevisiae deletion strains, locus YOR270C, strain vph1, active compounds read low 0.974 | S. cerevisiae deletion strains, locus YOR290C, strain snf2, active compounds read low 0.953 | S. cerevisiae deletion strains, locus YOR316C, strain cot1, active compounds read low 1 | S. cerevisiae deletion strains, locus YPL051W, strain arl3, active compounds read low 0.995 | S. cerevisiae deletion strains, locus YPL055C, strain LGE1, active compounds read low 1.02 | S. cerevisiae deletion strains, locus YPL078C, strain atp4, active compounds read low 0.997 | S. cerevisiae deletion strains, locus YPL106C, strain sse1, active compounds read low 1.02 | S. cerevisiae deletion strains, locus YPL240C, strain hsp82, active compounds read low 0.987 | S. cerevisiae deletion strains, locus YPL241C, strain CIN2, active compounds read low 0.995 | S. cerevisiae deletion strains, locus YPL256C, strain CLN2, active compounds read low 0.96 | S. cerevisiae deletion strains, locus YPR119W, strain clb2, active compounds read low 1 | S. cerevisiae deletion strains, locus YPR141C, strain kar3, active compounds read low 0.992 | S. cerevisiae deletion strains, locus YPR163C, strain tif3, active compounds read low 0.998 | S. cerevisiae deletion strains, locus YPR167C, strain met16, active compounds read low 1 | S. cerevisiae deletion strains, strain wtn01, active compounds read low 1.05 | S. cerevisiae strains, strain wild type, active compounds read low 0.991
active: S. cerevisiae deletion strains, locus YLR262C, strain YPT6 (second series), active compounds read low 0.823
